A selection: hits, their analogues and other compounds. The true share with any hit is near 19%.
DT40 TDP1 CPT: DT40-hTDP1 cell growth loss with CPT. 420,000 tested, 12% active. Potency, µM (highest dose often 46.2 µM), inactives show at the highest dose activity change, negative = growth inhibition, usual class: inhibitors. chicken DT40 Tdp1-/-;hTDP1 cells + 20 nM CPT, ATP luminescence, 48 h; further: potency means the concentration at half of the fitted maximal effect; nearly all actives have a fitted effect of over 55% in size
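Cell growth measured by CellTiter-Glo luminescence after a minimum 48 h, 37 C compound exposure with 20 nM CPT in Tdp1-knockout DT40 cells stably expressing hTDP1, seeded 400/well; qHTS titration format.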
IL1B secr inh: inflammasome signaling inhibition, IL-1 beta readout; 360,000 tested, 4.7% active; activity change, % at 57.5 µM; THP-1 LPS/ATP IL-1B secretion, AlphaLISA, 16 h; active compounds read low; in the data active means activity change below about -50%; inconclusive means mostly about -30% to -49%
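THP-1 cells pretreated 1 hr with compounds (up to 57.5 uM final), then stimulated with LPS (250 ng/mL final) plus ATP (1.25 mM final); secreted IL-1B measured by AlphaLISA after 16 hr, decreased signal indicating inhibition.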
HT1080-NT tox: kills 2HG-producing HT-1080-NT fibrosarcoma cells; HT-1080-NT fibrosarcoma viability, CellTiter-Glo ATP luminescence, 48 h; Potency, µM (top dose mostly 46.1 µM), inactives show at the highest dose activity, negative = less viability, hits mostly cytotoxic; 360,000 tested, 1.6% active; AID 686970;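 further: NT is the 2HG producing partner of a matched IDH1 knockdown line; potency means the concentration at half of the fitted maximal effect; 0% = DMSO-treated cells and -100% = media-only wells without cells; nearly all actives have a fitted effect of over 55% in size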
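Viability of the 2HG-overproducing fibrosarcoma line after 48 hours of compound exposure at 37 degrees C was determined by luminescence with CellTiter-Glo, and concentration-effect curves were then fitted and categorized.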
DT40 TDP1 no CPT: qHTS for Inhibitors of human tyrosyl-DNA phosphodiesterase 1 (TDP1): qHTS in cells in absence of CPT; DT40 Tdp1-/- hTDP1 cells, no CPT, ATP luminescence, 48 h; Potency, µM (highest dose often 46.2 µM), without a hit: at the top dose activity change, negative = growth inhibition, hits mostly inhibitors; 420,000 tested, 15% active; AID 686978, 2013; further: potency means the concentration at half of the fitted maximal effect; nearly all actives have a fitted effect of over 55% in size
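Luminescent ATP content (CellTiter-Glo) served as the growth readout. Knockout chicken DT40 cells expressing human TDP1 were exposed to compounds without camptothecin for a minimum 48 hr at 37 °C.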
HT1080 IDH1KD tx: toxicity to HT-1080 IDH1 knockdown cells (counter line). AID 686971. HT-1080 IDH1 knockdown viability, ATP luminescence, 48 h. 360,000 tested, 2% active. Potency, µM (highest dose often 46.1 µM), for inactives: top-dose activity, negative = toxicity, most hits filed as cytotoxic;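 further: potency means the concentration at half of the fitted maximal effect; 0% = DMSO wells and -100% = cell-free medium wells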
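Cytotoxicity counter-line: IDH1KD HT-1080, 48 h, CellTiter-Glo. Curves classed by r2, magnitude and activity.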
Active calls of the source: *; ? = inconclusive; · = no result given; [ ] = remark or other dose. Unless noted, the call rests on the fitted dose curve; in most records, active means well fitted curve in the direction sought with a large enough effect; inconclusive means small, poorly fitted or top-dose-only effect, or another doubt; inactive means no such curve, though single readings can be large; an effect the other way counts as inactive or inconclusive. Unless noted, on the % scale 0 is the no-effect control and ±100 the full control effect.

SMILES	DT40 TDP1 CPT	IL1B secr inh	HT1080-NT tox	DT40 TDP1 no CPT	HT1080 IDH1KD tx
COc1ccccc1NC(=O)Nc1nc(CC(=O)N2CCN(c3ccccc3)CC2)cs1	16µM*	?	-21%	?	-19%
Cc1c(CCC(=O)NCCCn2ccnc2)c(=O)oc2cc3oc4c(c3cc12)CCCC4	9.2µM*	?	?	10µM*	-27%
COc1ccc(-c2c(C3=CCCCC3)oc3ccc(-c4ccc5c(c4)OCO5)cc23)cn1	?	-12	9%	15µM*	5%
O=C(OCC(=O)C12CC3CC(CC(C3)C1)C2)c1cccnc1	-12%	9	-6%	-17%	18%
Nc1ccc2c(c1)OC1(CCCCC1)O2	?	9	0%	16µM*	16%
Cc1ccc(C(=O)N/C(=C\c2ccc(-c3ccc(Cl)cc3)o2)C(=O)NCCCN(C)C)cc1	12µM*	-67*	29µM*	12µM*	13µM*
CC(C)CCNC(=O)CN1C(=O)c2cccnc2Sc2ccccc21	-16%	·	·	-16%	·
CC1=C(c2ccc(Cl)cc2)[N+](=O)C(C)(C)N1[O-]	16µM*	-3	-5%	?	7%
COC(=O)c1ccc(C(=O)Nc2ccc(F)cc2)cc1	10µM*	11	-16%	8.2µM*	-12%
O=C(Nc1cccc(F)c1)N1CCCCCC1	3%	9	0%	14%	18%
COc1ccc(-c2nc3c(Cl)cc(C(F)(F)F)cn3c2Cc2ccccc2C(F)(F)F)cc1OC	-4%	18	10%	-18%	15%
O=C(c1ccc(Nc2nc3ccccc3n3nnnc23)cc1)N1CCN(c2cccc(C(F)(F)F)c2)CC1	?	·	·	18µM*	·
COc1ccc(Cl)cc1N(C)c1nc(N2CCN(S(=O)(=O)c3ccc(C)cc3)CC2)c2ccccc2n1	8.9µM*	·	-15%	6.3µM*	19%
CCn1cc(C(=O)NCc2ccccc2Cl)c(=O)c2cc(S(=O)(=O)N3CCCCCC3)ccc21	?	·	·	21µM*	·
O=C(Nc1ccc(-c2cn3c(n2)SCC3)cc1)c1ccco1	-2%	6	1%	-29%	7%
CN(C)c1nc(N)nc(CSc2nnnn2-c2ccc(C(=O)O)cc2)n1	7%	15	17%	-5%	3%
Cc1cc(Br)cn2c(Cc3ccsc3)c(-c3cccc(Cl)c3)nc12	-19%	7	16%	?	16%
CC(=O)Oc1cc(O)c2c(=O)c(OC(C)=O)c(-c3ccc(OC(C)=O)c(OC(C)=O)c3)oc2c1	?	63	-6%	21µM*	-7%
COc1ccccc1CNC(=O)Cn1ccc2cc(S(=O)(=O)N3CCCC3)ccc21	-14%	-6	-1%	-10%	-7%
COc1cccc(CNc2nc3cc(C(C)=C(C)C)sc3c(=O)n2C)c1	18µM*	-5	-21%	?	?
Cc1ccccc1SCC(=O)N1CCN(c2ccc(C(F)(F)F)cn2)CC1	?	-92*	-13%	23µM*	-12%
CCOC(=O)C1(Cc2cccc(OC)c2)CCN(Cc2cccc(OC)c2O)CC1	23µM*	?	?	21µM*	?
Cn1cnc2c(oc3ccccc32)c1=O	17%	-18	10%	3%	6%
C=CCC[C@@H](Cc1ccc(F)cc1)C(=O)OC[C@H](Cc1c[nH]c2ccccc12)NC(=O)[C@@H](CC=C)CC(=O)N[C@@H](CO)Cc1ccccc1	21µM*	-3	-2%	?	-1%
CC(NC(=O)C1CCCN1S(=O)(=O)c1ccc2c(c1)n(C)c(=O)c(=O)n2C)c1ccccc1 (centres undefined)	-2%	30	-3%	?	2%
SMILES	DT40 TDP1 CPT	IL1B secr inh	HT1080-NT tox	DT40 TDP1 no CPT	HT1080 IDH1KD tx
C/C(=N\NC(=O)C1CC1)c1ccc(OC(F)F)cc1OC(F)F	-5%	-6	10%	?	17%
Cc1ccc(S(=O)(=O)N2C[C@@H]3CCCC[C@@H]3[C@@H](C)[C@H]2c2cn(Cc3ccccc3)c3ncccc23)cc1	12µM*	-1	-2%	?	-1%
CCOc1ccc(-n2c(C)nnc2SCC(=O)N(CC)CC)cc1	-7%	-6	11%	19%	9%
CCC(CC)C(=O)OCc1cc(=O)n2nc(C3CC3)sc2n1	-16%	·	·	?	·
CN(Cc1ccccc1)C(=O)c1[nH]cnc1C(=O)NCc1ccc(CNC(=O)OC(C)(C)C)cc1	?	9	-20%	13µM*	3%
COc1cccc(/C=N/NC(=O)c2ccccc2N(Cc2ccccc2)S(=O)(=O)c2ccccc2)c1OC	23µM*	-5	-2%	18µM*	-9%
CC(Oc1ccc(C(C)(C)C)cc1)C(=O)NCC(c1ccco1)N1CCCC1 (centres undefined)	23µM*	?	-13%	21µM*	-7%
CC(C)(C)NC(=O)COc1coc(CN2CCN(C(=O)c3ccco3)CC2)cc1=O	-5%	5	0%	-5%	9%
CC(=O)NC(c1cccc(F)c1)c1nc(-c2csc3ccccc23)cs1 (centres undefined)	23µM*	-11	-24%	?	-16%
O=C(Nc1nccs1)c1ccc(-c2ccccc2Cl)o1	?	-89*	?	?	26%[9.24 µM]
Cc1ccc(S(=O)(=O)N2CCOCC2)cc1NC(=O)CSCc1c(C)noc1C	-4%	7	3%	1%	-7%
CCc1ccc(-c2nc3c(c(SCc4ccccc4)n2)Cc2c(CO)cnc(C)c2O3)cc1	0%	·	·	-17%	·
Cc1cc(Oc2ccc(-c3nnc(-c4ccccc4)o3)cc2[N+](=O)[O-])ccc1Cl	?	0	-1%	?	10%
COc1cc(OC)cc(-c2nnc(SCc3ccc(C(=O)O)cc3)o2)c1	6%	-15	0%	-2%	-12%
C=C1C[C@@H]2C[C@@H]2CN(S(=O)(=O)c2ccc(C)cc2)[C@@H]1c1ccco1	?	44	7%	?	2%
COC(=O)C[C@@H]1C=C[C@@H](NS(=O)(=O)c2ccccc2OC)[C@@H](CO)O1	3%	35	28%	11%	8%
COc1ccc(Cn2c(=O)n(Cc3ccco3)c(=O)c3oc4ccccc4c32)cc1	?	·	·	23µM*	·
O=C(NCCN1Cc2ccccc2OC(c2ccsc2)C1)c1cncs1 (centres undefined)	-48%[9.04 µM]	·	·	-93%	·
CCC(C(=O)NCc1ccccc1Cl)n1nc(C)c2sc3ccccc3c2c1=O (centres undefined)	18µM*	·	·	?	·
COc1cc2c(cc1OC)C(c1ccc(-c3ccc(Cl)c(Cl)c3)o1)=NCC2	4.1µM*	-59*	?	1.8µM*	23µM*
COC(=O)c1ccc2nc(C3CCCCC3)c(Cc3ccccc3)n2c1	16µM*	20	?	9.2µM*	?
CC(C)CCNC(=O)c1onc(CSc2ccc(F)cc2)c1C(=O)NCCC(C)C	?	-6	2%	?	6%
CCCCCCCN1CCC(=O)N([C@H](CO)Cc2ccccc2)CC1	21µM*	-10	-7%	13µM*	-4%
COc1ccc(CNC(=O)CCCCCNc2nc(=S)[nH]c3ccccc23)cc1	?	-16	-10%	10µM*	-13%

Bioassay records from PubChem BioAssay.
